The results in this text go back to PubChem BioAssay (NCI).

This is part of a sample that, as a whole, favours compounds with a hit. Of some 83,000 tested, about 20% had one in any assay.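 Single-concentration screen, 48 h exposure, 96-well plates. Endpoint: percent growth. Below 10 = active.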 Values without a mark were called inactive. The source made the active and inactive calls.

Assay in all cases: NCI-60 one-dose screen, 48 h (100 = growth as untreated, 0 = no growth, -100 = all killed)
What all share (details): 10 µM unless noted

Assay [1] deals with SK-MEL-2 melanoma.
Assay [2] relates to EKVX NSCLC.
Assay [3] deals with SN12C renal.
Assay [4] has as its system UO-31 renal.
Assay [5] concerns TK-10 renal.
Assay [6] concerns ACHN renal.
In assay [7] the test system is CAKI-1 renal.
In assay [8] the test system is A498 renal.
Assay [9] concerns CCRF-CEM leukemia.
The test system of assay [10] is MOLT-4 leukemia.
The subject of assay [11] is SR leukemia.
In assay [12] the test system is OVCAR-8 ovarian.
Assay [13] deals with OVCAR-5 ovarian.
Assay [14] relates to OVCAR-4 ovarian.
For assay [15], the system named is SK-OV-3 ovarian.
The test system of assay [16] is OVCAR-3 ovarian.
The test system of assay [17] is HS 578T breast.
In assay [18] the test system is NCI/ADR-RES ovarian.
The test system of assay [19] is RPMI-8226 leukemia.
Assay [20] relates to IGROV1 ovarian.

In the case of `CCC(c1ccc(OC)cc1)C(CC)c1ccc(O)c(CN2CCCC2)c1` (centres undefined), the growth in [1] was -37.6% (active); in assay [2] it was 11.3%; in [3], 23.3%; in [4] it was 15%; in assay [5] it was 54.5%; in [6], 39.3%. The growth in assay [7] was 32.6%; in assay [8] it was -5.74% (active); in assay [9] it was 19.7%; in assay [10], 1.69% (active); in assay [11] it was -43% (active); in [12], 36.7%. Further, the growth in [13] is 63%; in assay [14], 31.7%; in [15] it was 34.5%; in [16], 20.3%; in assay [17], 12.4%; in assay [18], 18.7%.
Turning to `CCN(CC)S(=O)(=O)c1ccc2[nH]c(=O)cc(C(=O)Nc3ccc(OC)cc3OC)c2c1`, the growth in assay [1] is 88.8%; in assay [2], 166%; in assay [3], 108%; in [4] it was 108%; in assay [5] it was 115%; in assay [6], 103%. Moreover, the growth is 120% in [7]; 146% in [8]; 92.6% in [9]; 99.7% in [10]; 108% in assay [19]; 109% in [12]. Also, the growth was 100% in assay [13]; 115% in assay [14]; 108% in assay [15]; 34.4% in assay [20]; 118% in [16]; 103% in assay [17]. The growth in assay [18] is 99.6%.
Regarding `NC(=O)c1c(NC(=O)c2ccc(OCC3CCCO3)cc2)sc2c1CCCC2` (centres undefined), the growth in assay [1] is 84.9%; in assay [2] it was 89.6%; in assay [3], 90.7%; in assay [4] it was 35%; in [5] it was 126%; in assay [6], 106%. In addition, the growth is 108% in assay [7]; 86.5% in [8]; 79.9% in assay [9]; 99.3% in assay [10]; 83.7% in assay [19]; 104% in assay [12]. The growth in assay [13] is 101%; in [14] it was 115%; in assay [15], 119%; in [20], -23.3% (active); in [16], 108%; in assay [17], -24.5% (active). The growth in assay [18] was 97.1%.
With `COc1ccc(/C(=N\O)c2cc(OC)c(OC)c(OC)c2)c(OC)c1N`, the growth in assay [1] is 35.1%; in [2] it was 47.3%; in [3] it was 44.4%; in assay [4], 50.3%; in assay [5] it was 9.72% (active); in [6] it was 40.5%. The growth in assay [7] is 28.1%; in assay [8], -19.3% (active); in assay [9] it was 12.6%; in assay [10], 24.1%; in assay [19] it was 24.2%; in assay [12] it was 18%. The growth was 47.8% in assay [13]; 42.9% in assay [14]; 43% in [15]; 46.1% in [20]; -25.1% (active) in assay [16]; 7.51% (active) in assay [17]. Also, the growth in assay [18] is 18.2%.
Regarding `COc1ccc(/C(=N/O)c2cc(F)c(F)c(OC)c2F)cc1O`, the growth in assay [1] was 3.65% (active); in assay [2] it was 45.5%; in assay [3] it was 45.7%; in assay [4] it was 52.6%; in assay [5] it was 88.7%; in assay [6], 48.4%. In addition, the growth in [7] is 28.1%; in assay [8] it was 2.7% (active); in assay [9] it was 15.5%; in [10], 37.4%; in assay [19], 22.1%; in assay [12], 17.7%. Besides, the growth is 52.1% in assay [13]; 58.6% in assay [14]; 17.3% in assay [15]; 50.6% in assay [20]; -2.69% (active) in assay [16]; 8.26% (active) in [17]. For the same compound, the growth in [18] is 17.4%.
Take `CC(Cc1nnc(SCC(=O)Nc2ccc(I)cc2)n1N)c1ccccc1` (centres undefined): the growth in [1] was 69.8%; in [2], 82.5%; in assay [3], 98.4%; in assay [4], 74.1%; in assay [5], 89.9%; in [6], 86.5%. Also, the growth in [7] was 104%; in assay [8] it was 99.9%; in assay [9], 54.9%; in [10], 93.4%; in [19], 59.8%; in assay [12] it was 95.9%. Moreover, the growth in assay [13] is 84.4%; in [15], 97.8%; in [20] it was 8.44% (active); in [16], 111%; in assay [17], 119%; in assay [18], 96%.
Turning to `COc1cc(C2CC(c3c(C)[n+]([O-])c4ccccc4[n+]3[O-])=NN2)cc(OC)c1OC` (centres undefined), the growth in assay [1] was 96.4%; in assay [2], 123%; in [3], 94.4%; in [4], 94.6%; in [5], 122%; in assay [6] it was 103%. Besides, the growth in assay [7] was 106%; in assay [8], 97.5%; in assay [9], 87.5%; in [10], 94.4%; in [19] it was 102%; in assay [12], 109%. For the same compound, the growth in assay [13] is 100%; in assay [14], 104%; in assay [15], 103%; in [20], 16.2%; in [16], 98%; in assay [17], 103%. In addition, in [18], the growth is 101%.
With `NC(=O)NNC(=O)c1ccccc1`, the growth in assay [1] is 128%; in assay [2], 96.3%; in assay [3] it was 114%; in assay [4] it was 89.8%; in [5], 103%; in assay [6], 109%. Moreover, the growth in assay [7] is 92.5%; in assay [8] it was 124%; in [9], 105%; in [10] it was 102%; in assay [19], 103%; in assay [12], 110%. The growth in assay [13] was 109%; in [14], 108%; in assay [15], 123%; in [16], 111%; in [17], 108%; in assay [18], 103%.
